Data: PubChem BioAssay AID934 (National Center for Advancing Translational Sciences (NCATS), 2007)
Records with an inconclusive call do not appear. Calls of active or inactive are those of the source. The call rests on the fitted dose curve; in most records, active means well fitted activation curve with a large enough effect; inconclusive means small, poorly fitted or top-dose-only effect; inactive means flat fitted curve, though single readings scatter.

Assay: Parental Cell Counter Screen for Stat Signaling Pathway Assay
Conditions: ME-180 (cervical carcinoma) parental cells, blue fluorescence artefact counter-screen; series mostly up to 38.3 µM; activity (fluorescence increase): at the top concentration
Method in brief: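 Fluorescence at 405 nm excitation, 460 and 530 nm emission, was read after 2.5 hr at room temperature with LiveBLAzer detection mix. Before that, parental ME-180 cells without the reporter were plated overnight, then exposed to compound and 40 pM IL-6 (final) for 5 hr at 37 C.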

Structure (SMILES) | activity (fluorescence increase) | Potency
COc1ccc2[nH]c3c(N4CCN(Cc5ccc6c(c5)OCO6)CC4)ncnc3c2c1 | 9.26% (inactive) | 
COc1ccc(-c2nn3c(COc4ccccc4)nnc3s2)cc1OC | 10.2% (inactive) | 
NCCSc1nc2ccccc2s1 | 11.3% (inactive) | 
CN1CCc2c(sc3ncn4nc(-c5ccccc5O)nc4c23)C1 |  | 31.6 µM (active)
COc1ccc(C[C@@H]2C(=O)N[C@H](C)C(=O)N(C)[C@@H]3Cc4ccc(cc4)Oc4cc(ccc4O)C[C@H](C(=O)N[C@@H](C)C(=O)N[C@H](C)C(=O)N2C)N(C)C3=O)cc1 | 10.4% (inactive) | 
C=C1C(=O)O[C@@H]2[C@H]3O[C@]3(C)CCC=C(C)CC[C@@H]12 | -1.87% (inactive) | 
COc1cccc2c1[C@H](CO)N1[C@H](C#N)[C@@H]3C[C@H](C(=O)O)[C@@H]([C@@H]1C2)N3C | 12.3% (inactive) | 
COc1ccc2c(c1)c1c(C)c3cnccc3c(C)c1n2CCCN |  | 31.6 µM (active)
NS(=O)(=O)c1ccc(N=Nc2cc3ccccc3c(C(=O)O)c2O)cc1 | 4.72% (inactive) | 
CCN(CC)CCNc1ccc(CO)c2sc3ccccc3c(=O)c12 | -13.1% (inactive) | 
CCCCc1nc(NCCNC(=O)c2ccco2)c(C#N)c2c1CSC(C)(C)C2 | 25.9% (inactive) | 
COc1cccc2c1C(=O)c1c(O)c3c(c(O)c1C2=O)C[C@@](O)(C(=O)CO)C[C@@H]3O[C@H]1C[C@H](N)[C@H](O)[C@H](C)O1 | 17.6% (inactive) | 
Cc1ccc(S(=O)(=O)N2CCN(c3nc(C)c4c(c3C#N)CC(C)(C)OC4)CC2)cc1 | 22.2% (inactive) | 
N/C(=N\O)c1cn([C@@H]2O[C@@H](CO)[C@H](O)[C@@H]2O)c2ncnc(NO)c12 | 18.9% (inactive) | 
Cc1cc(=O)oc2c(CN3CCCCC3)c(O)c(Cl)cc12 |  | 10 µM (active)
CC1(C)Cc2c(C#N)c(NCCc3ccccc3)nc(-c3ccco3)c2CO1 |  | 5.01 µM (active)
Cn1c(NCc2ccccc2)nc2c1c(=O)n(Cc1ccc(Br)cc1)c(=O)n2C | 13.9% (inactive) | 

Structure (SMILES) | activity (fluorescence increase) | Potency
ClC(=Nc1cccc2ccccc12)N(c1ccccc1)c1ccccc1 | 7.48% (inactive) | 
CN(C)CCCN=c1c2ccccc2n(C)c2[nH]c(=O)n(C)c(=O)c12 | 8.49% (inactive) | 
C=CCNC(=O)C(C#N)c1nc2ccccc2nc1N1CCCCCC1 (stereo not drawn) |  | 15.8 µM (active)
CCCCCCc1cc2cc(-c3nnc(-c4ccccc4O)o3)c(=O)oc2cc1O |  | 0.0126 µM (active)
COc1cccc2c1C(=N)c1c(O)c3c(c(O)c1C2=O)C[C@](O)(C(C)=O)C[C@@H]3O[C@H]1C[C@H](N)[C@@H](O)[C@H](C)O1 | 16% (inactive) | 
O=C1Nc2ccc(I)cc2/C1=C/c1cc(Br)c(O)c(Br)c1 | 17% (inactive) | 
COc1cc(-c2nn3c(COc4ccccc4)nnc3s2)cc(OC)c1OC | 8.33% (inactive) | 
CC1CCN(CC[S-])CC1.O.O.[Cl][Pt] | 28.3% (inactive) | 
O=C1CC(N(O)C2CC(=O)N(Cc3ccccc3)C2=O)C(=O)N1Cc1ccccc1 (stereo not drawn) | 21.3% (inactive) | 
O=C(O)c1c(Br)c(Br)c(Br)c(Br)c1C1c2ccc(O)cc2Oc2cc(O)ccc21 | 8.49% (inactive) | 
CCOC(=O)N1CCC(=C2c3ccc(Cl)cc3CCc3cccnc32)CC1 | 22.2% (inactive) | 
CC[C@@H]1CN2CCc3cc(OC)c(OC)cc3[C@H]2C[C@@H]1C[C@H]1NCCc2cc(OC)c(OC)cc21 | 7.48% (inactive) | 
CCOC(=O)CSc1nnc2n(Cc3ccccc3)c(=O)c3c4c(sc3n12)CCC4 | 16.7% (inactive) | 
Cc1ccccc1CNc1ncnc2c1ncn2[C@@H]1O[C@@H](CO)[C@H](O)[C@@H]1O | 12.1% (inactive) | 
CCC(=O)Oc1oc(-c2ccccc2)nc1C=Nc1ccccc1OC | 17.6% (inactive) | 
O=C(O)CCc1c2ccc(=O)c(O)c-2oc2c(O)c(O)ccc12 | -1.89% (inactive) | 
